The supplement of paper PMC8728848
The entries come from a sample that favours the strongest signals as a whole.

Experiments:
Test in all cases: glycan array binding signal (z-score within array); higher = stronger binding
Details in all cases: glycan notation: IUPAC condensed, linker removed
[1] = molecular target: Fuc(a1-2)Gal(b1-3)GlcNAc(b1-3)GalNAc
In short: (§1)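 Glycan array data came from 3228 arrays in the Consortium for Functional Glycomics database, and only arrays with an available protein sequence were kept. Glycan names were put into IUPAC-condensed notation, and columns mapping to the same glycan were averaged. The binding signal is a within-array Z-score, averaged across arrays of one protein sequence run at different concentrations or buffers and across linkers. A negative Z-score can be read as non-binding.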

[2] = molecular target: Fuc(a1-2)Gal(b1-4)GlcNAc6S
In short: as §1

[3] = molecular target: Fuc(a1-2)Gal(b1-4)[Fuc(a1-3)]GlcNAc(b1-2)[Fuc(a1-2)Gal(b1-4)[Fuc(a1-3)]GlcNAc(b1-4)]Man(a1-3)[Fuc(a1-2)Gal(b1-4)[Fuc(a1-3)]GlcNAc(b1-2)Man(a1-6)]Man(b1-4)GlcNAc(b1-4)GlcNAc
In short: as §1

[4] = molecular target: Fuc(a1-2)Gal(b1-4)[Fuc(a1-3)]GlcNAc(b1-3)[Neu5Ac(a2-6)Gal(b1-4)GlcNAc(b1-6)]Gal(b1-4)Glc
In short: as §1

Fuc(a1-2)Gal6S(b1-4)Glc = molecular target: Fuc(a1-2)Gal6S(b1-4)Glc
In short: as §1

[5] = molecular target: Fuc(a1-2)[Gal(a1-3)]Gal(b1-3)GlcNAc
In short: as §1

[6] = molecular target: Fuc(a1-2)[GalNAc(a1-3)]Gal(b1-3)GalNAc(b1-3)Gal(a1-4)Gal(b1-4)Glc
In short: as §1

[7] = molecular target: Fuc(a1-2)[GalNAc(a1-3)]Gal(b1-4)GlcNAc(b1-2)Man(a1-3)[Fuc(a1-2)[GalNAc(a1-3)]Gal(b1-4)GlcNAc(b1-2)Man(a1-6)]Man(b1-4)GlcNAc(b1-4)[Fuc(a1-6)]GlcNAc
In short: as §1

[8] = molecular target: Fuc(a1-2)[GalNAc(a1-3)]Gal(b1-4)GlcNAc(b1-3)Gal(b1-4)GlcNAc(b1-3)Gal(b1-4)GlcNAc
In short: as §1

[9] = molecular target: Fuc(a1-2)[GalNAc(a1-3)]Gal(b1-4)[Fuc(a1-3)]GlcNAc(b1-3)GalNAc
In short: as §1

Fuc(a1-4)GlcNAc = molecular target: Fuc(a1-4)GlcNAc
In short: as §1

[10] = molecular target: Gal(a1-3)Gal(b1-4)GlcNAc(b1-2)Man(a1-3)[Gal(a1-3)Gal(b1-4)GlcNAc(b1-2)Man(a1-6)]Man(b1-4)GlcNAc(b1-4)GlcNAc
In short: as §1

Gal(b1-3)GalNAc(b1-3)Gal = molecular target: Gal(b1-3)GalNAc(b1-3)Gal
In short: as §1

[11] = molecular target: Gal(b1-3)GlcNAc(a1-6)Gal(b1-4)GlcNAc
In short: as §1

[12] = molecular target: Gal(b1-3)GlcNAc(b1-2)Man(a1-3)[Gal(b1-3)GlcNAc(b1-2)Man(a1-6)]Man(b1-4)GlcNAc(b1-4)[Fuc(a1-6)]GlcNAc
In short: as §1

[13] = molecular target: Gal(b1-3)GlcNAc(b1-2)[Gal(b1-3)GlcNAc(b1-6)]Man(a1-6)[Gal(b1-3)GlcNAc(b1-2)Man(a1-3)]Man(b1-4)GlcNAc(b1-4)GlcNAc
In short: as §1

[14] = molecular target: Gal(b1-3)GlcNAc(b1-3)Gal(b1-4)Glc
In short: as §1

[15] = molecular target: Gal(b1-3)GlcNAc(b1-3)Gal(b1-4)GlcNAc(b1-2)[Gal(b1-3)GlcNAc(b1-3)Gal(b1-4)GlcNAc(b1-6)]Man(a1-6)[Gal(b1-3)GlcNAc(b1-3)Gal(b1-4)GlcNAc(b1-2)Man(a1-3)]Man(b1-4)GlcNAc(b1-4)[Fuc(a1-6)]GlcNAc
In short: as §1

[16] = molecular target: Gal(b1-3)GlcNAc(b1-3)Gal(b1-4)GlcNAc(b1-3)Gal(b1-4)GlcNAc(b1-2)[Gal(b1-3)GlcNAc(b1-3)Gal(b1-4)GlcNAc(b1-3)Gal(b1-4)GlcNAc(b1-6)]Man(a1-6)[Gal(b1-3)GlcNAc(b1-3)Gal(b1-4)GlcNAc(b1-3)Gal(b1-4)GlcNAc(b1-2)Man(a1-3)]Man(b1-4)GlcNAc(b1-4)[Fuc(a1-6)]GlcNAc
In short: as §1

[17] = molecular target: Gal(b1-3)[Fuc(a1-4)]GlcNAc(b1-6)GalNAc
In short: as §1

[18] = molecular target: Gal(b1-4)GalNAc(a1-3)[Fuc(a1-2)]Gal(b1-4)GlcNAc
In short: as §1

Gal(b1-4)Glc = molecular target: Gal(b1-4)Glc
In short: as §1

[19] = molecular target: Gal(b1-4)GlcNAc(b1-3)Gal(b1-3)GalNAc
In short: as §1

[20] = molecular target: Gal(b1-4)GlcNAc(b1-3)Gal(b1-4)GlcNAc(b1-3)Gal(b1-4)GlcNAc(b1-3)Gal(b1-4)GlcNAc(b1-3)Gal(b1-4)GlcNAc(b1-2)Man(a1-3)[Gal(b1-4)GlcNAc(b1-3)Gal(b1-4)GlcNAc(b1-3)Gal(b1-4)GlcNAc(b1-3)Gal(b1-4)GlcNAc(b1-3)Gal(b1-4)GlcNAc(b1-2)Man(a1-6)]Man(b1-4)GlcNAc(b1-4)GlcNAc
In short: as §1

[21] = molecular target: Gal(b1-4)GlcNAc(b1-3)Gal(b1-4)GlcNAc(b1-3)Gal(b1-4)GlcNAc(b1-3)Gal(b1-4)GlcNAc(b1-3)Gal(b1-4)GlcNAc(b1-2)[Gal(b1-4)GlcNAc(b1-3)Gal(b1-4)GlcNAc(b1-3)Gal(b1-4)GlcNAc(b1-3)Gal(b1-4)GlcNAc(b1-3)Gal(b1-4)GlcNAc(b1-6)]Man(a1-6)[Gal(b1-4)GlcNAc(b1-3)Gal(b1-4)GlcNAc(b1-3)Gal(b1-4)GlcNAc(b1-3)Gal(b1-4)GlcNAc(b1-3)Gal(b1-4)GlcNAc(b1-2)Man(a1-3)]Man(b1-4)GlcNAc(b1-4)[Fuc(a1-6)]GlcNAc
In short: as §1

Gal3S(b1-4)Glc = molecular target: Gal3S(b1-4)Glc
In short: as §1

Gal6S(b1-3)GlcNAc = molecular target: Gal6S(b1-3)GlcNAc
In short: as §1

[22] = molecular target: GalNAc(a1-3)GalNAc(b1-3)Gal(a1-4)Gal(b1-4)Glc
In short: as §1

B1: FimD (Bordetella pertussis) (protein)
chain: MPARVISFCGAALAVWAGLAVQPAMAVDPPVDCGRALGLHFWSSASLISDQTPDGTLIGKPVVGRSLLSKSCKVPDDIKEDLSDNHDGEPVDIVLELGSNYKIRPQSYGHPGIVVDLPFGSTEETGIAIYIDFGSSPMQKVGERQWLYPQKGEVLFDVLTINGDNAEVRYQAIKVGPLKRPRKLVLSQFPNLFTYKWVFMRGTSQERVLAQGTIDTDVATSTIDLKTCRYTSQTVSLPIIQRSALTGVGTTLGMTDFQMPFWCYGWPKVSVYMSATKTQTGVDGVALPATGQAAGMASGVGVQLINGKTQQPVKLGLQGKIALPEAQQTESATFSLPMKAQYYQTSTSTSAGKLSVTYAVTLNYD
glycan array binding signal (z-score) [1]: -0.342 | glycan array binding signal (z-score) [2]: -0.052 | glycan array binding signal (z-score) [3]: 0.133 | glycan array binding signal (z-score) [4]: -0.355 | glycan array binding signal (z-score) (Fuc(a1-2)Gal6S(b1-4)Glc): -0.056 | glycan array binding signal (z-score) [5]: -0.256 | glycan array binding signal (z-score) [6]: -0.248 | glycan array binding signal (z-score) [7]: -0.394 | glycan array binding signal (z-score) [8]: 0.141 | glycan array binding signal (z-score) [9]: 19.2 | glycan array binding signal (z-score) (Fuc(a1-4)GlcNAc): 1.73 | glycan array binding signal (z-score) [10]: 1.67 | glycan array binding signal (z-score) (Gal(b1-3)GalNAc(b1-3)Gal): -0.089 | glycan array binding signal (z-score) [11]: -0.163 | glycan array binding signal (z-score) [12]: 0.621 | glycan array binding signal (z-score) [13]: 0.171 | glycan array binding signal (z-score) [14]: -0.264 | glycan array binding signal (z-score) [15]: 1.82 | glycan array binding signal (z-score) [16]: 0.259 | glycan array binding signal (z-score) [17]: 2.73 | glycan array binding signal (z-score) [18]: -0.051 | glycan array binding signal (z-score) (Gal(b1-4)Glc): -0.288 | glycan array binding signal (z-score) [19]: -0.264 | glycan array binding signal (z-score) [20]: 0.072 | glycan array binding signal (z-score) [21]: 0.919 | glycan array binding signal (z-score) (Gal3S(b1-4)Glc): -0.263 | glycan array binding signal (z-score) (Gal6S(b1-3)GlcNAc): 0.772 | glycan array binding signal (z-score) [22]: -0.169
